Assay outcomes deposited in PubChem BioAssay by National Center for Advancing Translational Sciences (NCATS).
Compounds with a hit are over-represented: about 2.4% of the library has one in this group of screens.
D2 antag – antagonizes the human D2 dopamine receptor; P14416; HEK293 TREx D2 cells, calcium flux, dopamine EC80; inhibition, % at 10 µM; hit rate 2% among 340,000; in the data active means inhibition above about 30%; inactive means below that, where a call was filed
Target sequence (P14416 whole entry, looked up): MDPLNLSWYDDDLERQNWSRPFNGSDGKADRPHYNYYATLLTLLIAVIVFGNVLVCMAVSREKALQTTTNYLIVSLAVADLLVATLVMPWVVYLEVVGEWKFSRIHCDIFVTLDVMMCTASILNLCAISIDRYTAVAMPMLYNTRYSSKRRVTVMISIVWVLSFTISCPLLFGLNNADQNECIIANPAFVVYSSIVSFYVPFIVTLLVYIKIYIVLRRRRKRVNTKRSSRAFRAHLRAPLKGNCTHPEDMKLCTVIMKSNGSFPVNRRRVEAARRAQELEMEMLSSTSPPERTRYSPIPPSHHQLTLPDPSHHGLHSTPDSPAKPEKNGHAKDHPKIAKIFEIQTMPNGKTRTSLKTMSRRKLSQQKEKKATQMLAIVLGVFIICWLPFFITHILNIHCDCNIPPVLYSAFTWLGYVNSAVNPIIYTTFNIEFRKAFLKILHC
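Cells plated overnight at 30 C with tetracycline; no-wash calcium dye, 30–90 min RT; 10 s baseline; compound pinned; 180 s read; EC80 dopamine added; another 180 s read.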
D2 ag-1 – agonists of human D2 dopamine receptor | P14416 | HEK293 T-REx D2 cells, calcium flux agonist mode | activation, % at 2 µM | hit rate 0.53% among 340,000 | AID 485358;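 active means activation over 3 SD above normal in the single-dose calcium agonist read, cut at about 30% in these data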
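Tetracycline-induced HEK293 Trex cells with D2 receptor force-coupled to calcium signaling, plated overnight at 30 C and loaded with no-wash calcium dye. Calcium flux read kinetically for 180 s after compound addition; responses flag agonists.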
D2 PAM-1 – positively modulates the human D2 dopamine receptor allosterically. P14416. HEK293 T-REx D2, calcium flux, EC20 dopamine potentiation. potentiation, % at 10 µM. hit rate 0.34% among 340,000. AID 485347;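 active means potentiation over 3 SD above the plate norm, cut at about 30% in these data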
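Tetracycline-induced HEK293 T-REx cells force-coupled to calcium signalling expressed D2; compounds were pin-added after a 10 s baseline, read kinetically 180 s, then an EC20 dopamine challenge followed with a further 180 s calcium read.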
D2 ag-2 – activates the human D2 dopamine receptor; DiscoveRx PathHunter D2 beta-arrestin, luminescence, 90 min; 100% = 57 uM dopamine signal; activation, % (test concentration not listed); hit rate 0.084% among 360,000; in the data active means activation above about 40%; inconclusive means between about 15% and that limit
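DiscoveRx PathHunter D2 beta-arrestin cells (2,100/well) attached overnight, then compound-stimulated 90 min at 37 C in HBSS/10 mM HEPES/0.1% Tween-20 buffer; beta-galactosidase complementation read by luminescence after 1 h at ambient temperature. Dopamine 57 uM final (EC100) as control.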
D2 PAM-2 – potentiates the human D2 dopamine receptor allosterically; P14416; DiscoveRx D2 beta-arrestin cells, luminescence, 90 min; 100% = 57 uM dopamine signal; potentiation, % (test concentration not listed); hit rate 0.23% among 360,000; in the data active means potentiation above about 50%; inconclusive means mostly about 30% to 49%
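PathHunter beta-arrestin assay in DiscoveRx D2 cells. Compounds were added with an EC20 of dopamine (50 nM final) for 90 min at 37 deg C. Luminescence was read 1 h after detection reagent, with 57 uM dopamine as the EC100 control.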
Large screens that a line does not name were inactive.

O=C1NCCN1Cc1ccc(Cl)cc1	D2 PAM-1 48.9
O=C(CN(C1CCCCC1)S(=O)(=O)c1ccccc1)NCc1ccco1	D2 PAM-1 47
O=S1(=O)CC(N2CCN(c3ncccn3)CC2)CN1Cc1ccc(F)cc1 (centres undefined)	none (no result: D2 antag, D2 ag-1, D2 PAM-1)
CCOc1ccc(OCCOCCN2CCCC2)cc1	none
COc1cc(NC(=O)c2ccc3c(c2)OCO3)ccc1NC(=O)C(C)C	D2 antag 64
CCc1nnc2c3ccccc3nc(Nc3ccccc3OC)n12	none (no result: D2 antag, D2 ag-2, D2 PAM-2)
CN1/C(=C\C=C2/SC(=S)NC2=O)C(C)(C)c2ccccc21	D2 ag-1 41.2
COc1ccc(CC(=O)NC(CC(=O)O)c2ccc(OC)cc2)cc1 (centres undefined)	D2 antag 36
COc1ccc(C2CC(c3cccs3)=NN2c2ccc(C=O)cc2)cc1 (centres undefined)	D2 ag-1 31
Nn1c(SC/C=C/c2ccccc2)nnc1-c1ccncc1	D2 antag 38
CC(C)CCN1CCN(Cc2cccs2)CC1CCO (centres undefined)	D2 antag 31
Cc1nc(-c2cc(C#N)c(=O)[nH]c2C)cs1	none
CCC1(c2ccccc2)C(=O)NCNC1=O	D2 antag 33.1
COc1ccccc1N1CCN(CCCNc2c(C)c(=O)n(C)c(=O)n2C)CC1	none (no result: D2 antag, D2 ag-1, D2 PAM-1)
CCOC(=O)N1CCC(NC(=O)c2ccc3c(c2)N(Cc2ccc(Cl)cc2)C(=O)c2ccccc2S3(=O)=O)CC1	none (no result: D2 antag, D2 ag-2, D2 PAM-2)
CCOc1cccc(CN2CCCC(N3CCc4ccccc4C3)C2)c1O (centres undefined)	none
CCC(Cc1ccccc1)NC(=O)CN1C(=O)COc2ccc(S(=O)(=O)N3CCCCCC3)cc21 (centres undefined)	none (no result: D2 antag, D2 ag-2, D2 PAM-2)
O=C1C=C(c2cccc3c2sc2ccccc23)C[C@@H](c2ccc(Cl)cc2)C1	D2 PAM-1 33.5
COc1cc(COCC(O)CN2CCN(Cc3ccccc3)CC2)cc(OC)c1OC (centres undefined)	none
O=[N+]([O-])c1cc(CN2CCN(c3cccc(C(F)(F)F)c3)CC2)c2cccnc2c1O	D2 antag 36
C/C(=N\NC(=O)c1cccnc1)c1cc(C)oc1C	D2 antag 33.5
Cc1cc(C)n(C(=O)CNc2ccccc2Cl)n1	D2 antag 32.2
COc1ccc(NC(=O)c2cc(C3CC3)nc3c2c(C)nn3-c2ccc(C)cc2)cc1OC	none (no result: D2 antag, D2 ag-1, D2 ag-2, D2 PAM-2)
CC(C)CNS(=O)(=O)c1ccc(OCC(=O)Nc2ccc3c(c2)OCCO3)cc1	none
CC1CC(C)CN(CCOCCSc2ccc(Cl)cc2)C1 (centres undefined)	D2 antag 65
Cc1cc(C)cc(NC(=O)Cn2nnc(-c3ccccc3F)n2)c1	none (no result: D2 antag, D2 ag-2, D2 PAM-2)
O=C(Nc1nc2ccc(F)cc2s1)C1CCN(S(=O)(=O)c2cc([N+](=O)[O-])ccc2Cl)CC1	D2 PAM-2 inconclusive
Cc1ccc(C(=O)OCC(=O)N(C)c2ccccc2)c(C)c1	none
O=C(NC(=O)N1CCCCCC1)c1ccc(Cl)cc1	D2 antag 32
COc1cccc(NC(=O)C2C3C=CC(O3)C2C(=O)NCc2cccnc2)c1 (centres undefined)	D2 antag 44
COc1ccc2oc(-c3ccc(C)c(NC(=O)c4ccc5c(c4)OCCO5)c3)nc2c1	none (no result: D2 antag, D2 ag-2, D2 PAM-2)
Cn1c(CCN2CCCCC2)nc2cc(NS(=O)(=O)c3ccc(Cl)cc3)ccc21	none
CC(=O)Nc1sc(N/N=C\c2ccc(O)cc2)nc1-c1cccs1	none
O=C(C[n+]1ccc2ccccc2c1)Nc1cc(C(F)(F)F)ccc1Cl	D2 antag 54
COc1ccc(Cl)cc1NC(=O)Cn1c(=O)n(-c2ccc(C)cc2)c(=O)c2ccc(C(=O)NCc3ccccc3Cl)cc21	none (no result: D2 antag, D2 ag-2, D2 PAM-2)
Cc1cc(C)cc(OC(=O)N2CCOCC2)c1	D2 antag 38
CCOc1ccccc1OCCN1CCC(Cc2ccccc2)CC1	D2 antag 64.0
CN1C(=O)c2oc3ccccc3c(=O)c2C1c1cccnc1 (centres undefined)	none (no result: D2 antag, D2 ag-1, D2 PAM-1)
CC(=O)Nc1ccccc1C(=O)N1CC(C)OC(C)C1 (centres undefined)	D2 PAM-1 39.7
COCCNC(=O)c1cccc(OC2CCN(Cc3cccc(C(C)=O)c3)CC2)c1	none
COc1ccc(Cn2c(-c3ccc(C)cc3)nc3c(c(=O)c4ccccc4n3C)c2=O)cc1	D2 antag 37
CC(C)(C)NC(=O)C(c1ccncc1)N(C(=O)c1csnn1)c1ccccc1 (centres undefined)	none
COc1ccc(NC(=O)CCOc2ccccc2)c(OC)c1	D2 antag 36
O=C(NC(=O)N1CCN(c2cccc(Cl)c2)CC1)c1ccccc1	none
CCN(CC(=O)NC(c1ccccc1)c1ccccc1)Cc1nc2ccccc2c(=O)[nH]1	D2 antag 32
CCN(CC)CCOC(=O)c1cccc(Br)c1	none
Cn1c(SCC(=O)c2ccc3c(c2)NC(=O)CO3)nc2ccccc21	none
CC(=O)NC12CC3CC(C1)CC(C(=O)N1CCN(S(=O)(=O)c4ccccc4[N+](=O)[O-])CC1)(C3)C2	D2 antag 44.6
O=S(=O)(c1ccc(F)cc1)N1CCN(CC(O)COCc2cccs2)CC1 (centres undefined)	none
Cc1cc2ncn(/N=C/c3ccc([N+](=O)[O-])s3)c2cc1C	D2 PAM-2 71
O=C(CN1CCN(c2ccccn2)CC1)Nc1ccc(OC(F)(F)F)cc1	none
N#Cc1ccc(C(=O)CN2CCN(c3ccccc3)CC2)cc1	D2 ag-1 35
Cc1ccccc1CNCc1c(C(=O)O)c(C)n(Cc2ccc(F)cc2Cl)c1C	none (no result: D2 antag, D2 ag-2, D2 PAM-2)
Cc1ccc(S(=O)(=O)N/N=C\c2ccc([N+](=O)[O-])o2)cc1	none
Cc1cc(C)nc(N(C#N)Cc2ccccc2C)n1	D2 antag 49.8
CC1CC(C)CN(CCCNC(=O)C2CCCN(c3ncnc4c3nc3n4CCCCC3)C2)C1 (centres undefined)	D2 antag 34
CCCCNCCCOc1cc(Cl)ccc1Cl	D2 antag 56.0
Cn1c(=O)c(NC2CCCCC2)c2c3c(cccc31)C(=O)c1ccccc1-2	D2 antag 59.6, D2 ag-1 110.5
CC(=O)NC(CC(=O)OCC(=O)N1c2ccccc2NC(=O)C1(C)C)c1ccccc1 (centres undefined)	D2 antag 52.4
CS(=O)(=O)N1CCCC(C(=O)N2CCN(c3cccc(Cl)c3)CC2)C1 (centres undefined)	D2 antag 31
COc1ccc(C(=O)NC(=S)NCc2ccco2)cc1Br	none
Cc1cc(=O)n(CC(=O)N2CCN(c3ccc(F)cc3)CC2)c2c1c(C)nn2C	none (no result: D2 antag, D2 ag-2, D2 PAM-2)
OC[C@@H]1CN(Cc2ccc(-c3ccccc3)cc2)C[C@H](n2cnc3c(N4CCOCC4)ncnc32)O1	none (no result: D2 antag, D2 ag-1, D2 PAM-1)
NS(=O)(=O)c1ccc(CCNC(=O)CSc2nc3c(sc(=S)n3-c3ccccc3)c(=O)[nH]2)cc1	none (no result: D2 antag, D2 ag-1, D2 PAM-1)
Cc1cc(=O)n(CCCO)c(O)c1C#N	D2 PAM-2 inconclusive
O=[N+]([O-])c1ccc(/C=N/NS(=O)(=O)c2ccc(Cl)cc2)o1	D2 antag 45.4
Clc1ccccc1CNc1ncnc2c1c(-c1ccccc1)cn2-c1ccccc1	none (no result: D2 antag, D2 ag-2, D2 PAM-2)
COCCn1nnnc1CN1CCSCC1	none
O=C1CC(NS(=O)(=O)c2ccc([N+](=O)[O-])cc2)CN1c1cccc(F)c1 (centres undefined)	D2 PAM-1 42.3
